Screen size: about 370,000 compounds; about 5,400 (1.5%) were called active. The sample as a whole holds a higher share of actives than the screen did. Unmarked numbers belong to inactive results.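 The calls were made as follows: active = activation above the mean of all tested compounds plus 3 SD (cut at about 5.5% in these data); inactive = the rest.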

The record followed here is PubChem BioAssay AID652067 (The Scripps Research Institute Molecular Screening Center, 2013).

This assay concerns DAF-12 nuclear receptor (Haemonchus contortus). In words: hcDAF-12 driven luciferase reporter activation – cell-based, luminescence, HEK293, lit1-tk-luc reporter, primary screen (AID 652067).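 Also: 100% = response to 3 µM Δ7-dafachronic acid high control.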 Conditions: HEK293 hcDAF-12 lit1-tk-luc reporter, at 6.8 µM, active compounds read high, 0% DMSO, 100% Δ7-dafachronic acid. On the technique in general: Reporter assays use an easily measured gene product as a stand-in for the process of interest.
In the case of `COC(=O)[C@]12C[C@H](CC(=O)NCCC(C)C)C(=O)N(CCc3ccc(OC)c(OC)c3)C1=C[C@H](C(C)(C)C)O[C@@H]2C`, the activation is -0.99%. With `CCCCN(C)C(=O)c1ccc2c(c1)N(CC)C(=O)c1ccccc1S2(=O)=O`, the activation was 6.63% (active). Consider `COc1ccc(/C=N/Nc2ncnc3sc4c(c23)CCCC4)cc1O`, for which the activation is 2.31%.

Take `COc1cccc(-c2cc3nc(NCCOc4ccccc4Cl)n(C)c(=O)c3s2)c1`: the activation was -0.41%. On to `O=C(Nc1nc2ccc(Cl)cc2s1)c1cc(-c2ccc(Cl)cc2)nc2ccccc12`, for which the activation is 4.5%. Next, `CCCS(=O)(=O)Nc1c(C(=O)O)[nH]c2ccccc12`: 3.5%; `COc1cccc(NC(=O)CN(C)C(=O)CSC(=S)N2CCCC2)c1`: 0.17%.

As for `CS(=O)(=O)Nc1ccccc1C(=O)OCC(=O)NC1CC1`, the activation is 0.83%. Next, `COC(=O)[C@]12C[C@H](CC(=O)NCc3ccc(OC)c(OC)c3)C(=O)N(Cc3ccccc3)C1=C[C@H](C(C)C)O[C@@H]2C1CC1`: -0.82%. Next, `S=c1c2[nH]cnc2ncn1CCSc1ncnc2nc[nH]c12`: -0.28%. Next, `Cc1ccccc1C(=O)OC1OC(=O)C(Cl)=C1Nc1ccccc1` (stereo unspecified): -2.44%. For `COc1ccc(C(=O)NCCSc2ccccc2C)cc1`, the activation is 5.88% (active). As for `COc1ccccc1C1=Nc2cccc3cccc(c23)N1`, the activation is -1.59%.

Take `NC(=O)Nc1ccccc1C(=O)NCCc1ccccc1`: the activation was 8.5% (active). Consider `COC1=NC2=NCCN2C(OC)=N1`, for which the activation is 0.26%. Next, `CCc1ccc(C2=CC(=O)CC(C)(C)C2=O)cc1`: 1.24%; `CC(=O)c1c(Nc2ccccc2)sc(C(=O)c2ccccc2)c1C`: -2.59%. Under `N[C@@H](Cc1ccccc1)C(=O)N1CCOCC1` stands -1.46%; under `Oc1ccccc1-c1cc(-c2ccc(Cl)cc2)n[nH]1`, 20.9% (active); under `C#CCNC(=O)C[C@H]1C[C@@]2(C(=O)OC)C(=C[C@H](C(C)C)O[C@@H]2C2CC2)N(Cc2ccco2)C1=O`, -0.47%. Consider `Cc1ccc(NNC(=O)C2CCC2)cc1C`, for which the activation was 2.28%. Under `COc1ccccc1OCc1nc2ccccc2s1` stands 17.9% (active).

As for `O=C(c1c[nH]c2ccccc12)N1CCC(Oc2cccnc2)CC1`, the activation was 1.45%. Under `Fc1ccccc1/C=N/Nc1cc(N2CCCCC2)ncn1` stands 5.99% (active); under `COCn1c(C(O)c2ccccc2)cc2ccccc21` (stereo unspecified), 6.22% (active).

On to `COc1ccccc1-c1ccc([C@@H]2C[C@H]3[C@H](CON3C)CN2S(=O)(=O)c2cc(Cl)cc(Cl)c2)cc1`, for which the activation was 1.1%.

As for `O=C(Nc1ccc2c(c1)OCCO2)C1c2ccccc2OCC(=O)N1Cc1ccccn1` (stereo unspecified), the activation is 2.69%. Next, `c1ccc(C2CNCc3c2ccc2ccccc32)cc1` (stereo unspecified): 6.29% (active). In the case of `O=C(c1cc(-c2ccc(Cl)s2)nc2ccccc12)N1CCOCC1`, the activation is -1.34%. On to `Clc1ccc(-n2c(SC/C=C/c3ccccc3)nnc2-c2ccco2)cc1`, for which the activation is -1.47%. Next, `COc1ccc(NC(=O)c2c(C)oc3c2CCCC3)cc1`: 1.98%.

For the molecule `CCOC(=O)/C=C/c1ccccc1O`, the activation is -0.51%.

As to `COc1ccc(CN2C/C(=C/c3ccccc3)N3C(=O)C[C@@H](c4ccccc4)N=C23)c(OC)c1`, the activation was -1.56%. Turning to `Cn1c(NCc2cccnc2)nc2cc(-c3ccc(F)cc3)sc2c1=O`, the activation was -0.57%. As for `O=C(Oc1ccc([N+](=O)[O-])cc1)c1ccc2ccccc2n1`, the activation is 8.61% (active).

For the molecule `COc1ccccc1C(=O)NC1CCCCN(C(C)C)C1=O` (stereo unspecified), the activation was 0.55%. On to `Cc1nc2c(OCc3ccc(Cl)cc3Cl)cccn2c1N(C)CC1CC1`, for which the activation was -1.39%.

With `COc1ccc(-c2cc(C3CCN(c4ncccc4[N+](=O)[O-])CC3)[nH]n2)cc1`, the activation was -1.95%. Next, `CNS(=O)(=O)c1ccc(NC(=O)Nc2ccc3c(c2)OCO3)cc1`: 4.15%. In the case of `O=S1(=O)c2c(cccc2N2CCCC2)O[C@H](COCc2ccccc2)CN1C1CC1`, the activation is -1.28%. In the case of `CN1CCc2ccccc2C1Cc1ccccc1NC(=O)c1sc2ccccc2c1Cl` (stereo unspecified), the activation is 6.57% (active). Under `CCCCNC(=O)C[C@@H]1C(=O)N(CCc2ccc(Cl)cc2)C2=CCCC[C@]21C(=O)OCC` stands -2.83%. Regarding `COCCNC(=O)c1ccccc1-c1nc(-c2ccccc2Cl)no1`, the activation is 2.6%. On to `CC1CCCCC1NC(=O)Cn1c(=O)cnc2ccccc21` (stereo unspecified), for which the activation is 0.69%. Under `COC(=O)[C@]12C[C@H](CC(=O)NCCCN3CCCC3=O)C(=O)N(CCc3ccc(OC)c(OC)c3)C1=C[C@H](COCc1ccccc1)O[C@@H]2C` stands -0.83%; under `CCC(c1nc2ccccc2[nH]1)n1c(=O)c(-c2cccs2)nc2ccccc21` (stereo unspecified), -1.27%. Next, `C#CCN([C@H](C(=O)OC)C(C)CC)S(=O)(=O)c1ccccc1Br` (stereo partly specified): -3.57%; `Cc1ccnc(NC(=O)c2ccoc2C)c1`: 7.44% (active). Turning to `CCOC(=O)C1CCN(C(=O)C(C)(C)NC(=O)Nc2ccccc2Cl)CC1`, the activation was -0.1%. Consider `O=C(Nc1cccc2cccnc12)c1ccc2sc([C@H]3C[C@H](O)[C@@H](CO)O3)nc2c1`, for which the activation was -3.24%. Take `Cc1ccc(-n2nc(N)c3c(=O)oc(N(C)C)nc32)cc1`: the activation was 0.85%. Under `Cc1cccc(NC(=S)NC(=O)c2ccc(Br)o2)c1` stands 6.48% (active); under `CCOC(=O)c1cnc(SCC(=O)Nc2ccccc2C(=O)OC)nc1N`, -1.24%. In the case of `COc1ccc(-c2nnn(Cc3nc(N)nc(N4CCCCC4)n3)n2)cc1`, the activation is -2.9%. Under `Cn1nc(-c2ccccc2)c(CSc2cccc(Cl)c2)c1Cl` stands -1.8%; under `Cc1cccc(NC(=O)Nc2ccc3c(c2)OCO3)n1`, 8.33% (active). For the molecule `C[C@@H](CN1C2=NC[C@@H](Cc3ccccc3)N2C[C@H]1Cc1ccc(O)cc1)NC(=O)CCC1CCCCC1`, the activation was -1.42%. Next, `C[C@H]1[C@H](c2ccccc2)Oc2cc(Br)ccc2S(=O)(=O)N1Cc1cccc(F)c1`: -0.73%; `Cc1ccc(C(=O)NCC(=O)O)s1`: -0.44%; `Cc1cc(-c2ccccc2)n2nc(C)c(-c3ccccc3)c2n1`: -0.96%. Under `c1ccc2sc(NN=C3CCCC3)nc2c1` stands 9.02% (active); under `COc1ccc(CC(=O)NCc2nnc(SCC(=O)Nc3nccs3)n2C)cc1`, -1.09%.

In the case of `COc1cc(NC(=O)CN(C)S(=O)(=O)c2ccc3nc(C)sc3c2)cc(OC)c1`, the activation was -1.14%. Under `CCOc1cccc(C(=O)Nc2cnn(Cc3ccccc3)c2)c1` stands -0.69%; under `COc1cc2ccccc2cc1C(=O)N(CCN(C)C)c1nc2c(F)cccc2s1`, 6.37% (active); under `Cc1ccc(NC(=S)NNC(=O)CSc2nnc(SCc3ccccc3Cl)s2)cc1`, 0.49%. In the case of `Nc1nonc1C(=O)NCCc1ccccc1`, the activation is -1.41%. Take `CN(C)Cc1cn(-c2ccc(-c3noc4c3C(=O)N(CC(=O)N3CCOCC3)CC4)cc2)nn1`: the activation is 2.44%. As for `CCC(=O)N(Cc1cc2ccccc2[nH]c1=O)c1ccc(OC)cc1`, the activation was -1.6%. Under `CC(OC(=O)c1cc2ccccc2[nH]1)C(=O)N(C)c1ccccc1` (stereo unspecified) stands 2.38%. Consider `CC(=O)Nc1ccc(C(=O)CSc2nc3ccc(C)cc3[nH]2)cc1`, for which the activation was 4.98%. Next, `COC(=O)c1ccccc1NC(=O)CSc1n[nH]c(-c2ccncc2)n1`: 5.75% (active); `C[C@@H]1CN([C@H](C)CO)C(=O)CCCn2cc(nn2)CO[C@H]1CN(C)C(=O)Nc1ccc(N2CCCCC2)cc1`: -1.32%; `CCn1c(SC)nc(O)c(C(c2ccc(OC)c(O)c2)c2c(O)nc(SC)n(CC)c2=O)c1=O`: -1.4%. In the case of `Nc1nc2c(ncn2[C@@H]2O[C@H](C(=O)N[C@@H](Cc3ccccc3)C(=O)NCc3ccccc3)[C@@H](O)[C@H]2O)c(=O)[nH]1`, the activation was 1.55%. Next, `COc1ccc(C)cc1NC(=O)CN1c2cccc3cccc(c23)S1(=O)=O`: -2.24%; `CC(=O)C1=C(C)N(Cc2ccc(Cl)cc2)C(=S)NC1c1ccc(F)cc1` (stereo unspecified): 0.56%.

Regarding `Cc1cc(=O)[nH]c(SCC(=O)Nc2ccc(Cl)cc2C)n1`, the activation is -1.08%. As to `O=C(O)c1ccccc1-c1ccccc1C(=O)NCCc1ccccc1`, the activation is -1.14%.

In the case of `CSCCC(NC(=O)c1ccco1)C(=O)Nc1cc(C)ccn1` (stereo unspecified), the activation is 5.45%. Turning to `COc1cccc(-n2c(=S)[nH]c3c(oc4ccccc43)c2=O)c1`, the activation is 5.86% (active). Under `CC(C)(C)NC(=O)C(c1cccnc1)N(C(=O)c1cnco1)c1ccc(C(C)(C)C)cc1` (stereo unspecified) stands -2.31%. Next, `C/C(=N\NC(=S)NC1CCCCC1)c1ccc(C)o1`: -1.13%; `COCc1ccc(C(=O)N2CCc3c([nH]c4ccccc34)C2c2ccccn2)s1` (stereo unspecified): 0.63%. Under `O=C(N/N=C/c1cc([N+](=O)[O-])ccc1O)/C(=C\c1cccs1)NC(=O)c1ccccc1` stands 2.67%; under `CC(C)(C)n1nc(C2CC2)c(Br)c1NC(=O)c1ccccc1F`, -0.41%.

For `CCOC(=O)[C@]12CCCC3=C1N(CCC3)C(=O)[C@@H](CC(=O)NCc1cccs1)C2`, the activation was -2.04%.

As for `NC(=S)N/N=C/c1coc2cc(Cl)ccc2c1=O`, the activation is 5.81% (active).

`Cc1cccc(N2CCN(C(=O)c3cccc(S(=O)(=O)N4CCc5ccccc5C4)c3)CC2C)c1` (stereo unspecified): the activation was -2.28%. Under `Nc1[nH]c(C(=O)c2ccccc2)c(-c2ccc(Cl)cc2Cl)c1C(=O)c1ccccc1` stands -1.47%; under `CCOc1ccc(-n2c(SCC(=O)Nc3cc(C)c(NC(=O)c4ccccc4)cc3OC)nnc2-c2cccc(Cl)c2)cc1`, -2.73%.
